Test results: the supplement of paper PMC11417369
± gives the standard deviation of the averaged measurements. The full ranking holds about 25,000 sequences; the median of “ln(normalized median fluorescence intensity)” is about 10, and the highest 2% start at about 12. The sample as a whole holds a higher share of the highest values than the screen did.

tested on: PfAP2-G AP2 domain (GST-tagged); assay: gcPBM binding intensity (ln(normalized median fluorescence intensity)); higher = stronger DNA binding
Method in brief: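 Binding of GST-tagged P. falciparum DNA-binding domains, expressed in E. coli and used at about 25 μg on average, was carried out for 1 h in 1× PBS containing 1% milk, 0.2 mg/ml BSA, 0.5% salmon testes DNA and 0.03% Triton X-100. The target was an Agilent 4 × 180k array of primer-extended double-stranded 36-bp intergenic genomic probes plus negative controls, read with Alexa488 anti-GST antibody at 488 nm. Binding intensity is the highest Masliner-normalised natural-log median intensity across replicate spots of either probe orientation.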

| Sequence | gcPBM binding intensity (ln) |
| --- | --- |
| AATATATTTATATAGTGTACATTTTTTATATATGTA [XGTACX_site8142] | 11.3 ± 0.78 |
| TTTTCTAAATAAATAGTGCATTTATTATATATACAT [GTGCAC_site9766] | 9.97 ± 0.13 |
| TATATAAACATCGGTAGTACACACATTCATGTATTT [XGTACX_site6443] | 11.5 ± 0.71 |
| TGTATAGTCTAAAGTTGTACAAAAAAAAAAAAAAAA [XGTACX_site5764] | 11.3 ± 1 |
| ATAATAAATTATTATGTACACACATAATAGTATATA [CACACA_site8538] | 11.3 ± 0.88 |
| ATAATATATATATATATATTATCAAATATATATATA [GTGCAC_negctrl_site346] | 9.55 ± 0.23 |
| TATTAAAAGGTGAGTACACACATATATGTGTATATA [CACACA_site7070] | 11.4 ± 0.83 |
| TATTTTTCCATTGGGGGTACATGTGTTATATTTATT [XGTACX_site5914] | 11.7 ± 0.88 |
| TAAATAGATGTTTTATGTACGTATAAATAAAAAAAA [XGTACX_site3412] | 11.7 ± 0.88 |
| ATACATATAATATATGCATGTACCAATCAAATATAT [TGCATGCA_site192] | 10.5 ± 0.29 |
| ACCTATTTATAATAGTGTACGTACAAATTTGTTTAC [XGTACX_site8176] | 11.7 ± 0.89 |
| TAATGTATGAAATAAACACACAAGTAAGTACATAAA [CACACA_site2451] | 11.6 ± 0.98 |
| ATTCTACGCACGCGCACACACAACAAAAAAAAAAAA [CACACA_site3538] | 10.8 ± 0.68 |
| TTTATTTTGATTTAATGTACAAATAGTAAAACAAAA [XGTACX_site4789] | 10.9 ± 0.49 |
| TAAATTATATTATGCACACTTAAAAATATATTTAAC [CACACA_site3512] | 10.07 ± 0.085 |
| ACAGTATCTGGTAGCTGTACGAGTCGTAGAGAGTAG [XGTACX_site2041] | 11.2 ± 0.71 |
| TATACAATATATTTTGGTACACAAACAAAAAAATAT [XGTACX_site2522] | 11.2 ± 0.82 |
| ACATAATAAAAATAAATTCATAAGTAAATAAATAAA [TGCATGCA_negctrl_site186] | 9.88 ± 0.24 |
| ATATTATTTTAAAGTACACACATATATTAAGATATA [CACACA_site5306] | 11.4 ± 1 |
| TCTTTGTACTTTCACATGTACACCCAAATGGAAATT [CACACA_negctrl_site1442] | 11.8 ± 0.87 |
| TATATTTTTTTTGTGCGTACATACCATTTTAATAAT [XGTACX_site2751] | 11.7 ± 0.8 |
| AAAAATGAAAGGTGTACACATACAAACATAGAAAGA [CACACA_site5020] | 11.7 ± 0.94 |
| TCATATTCCAAAAAAAAAAAAAAAAAAAAAAAAATA [CACACA_negctrl_site1293] | 9.66 ± 0.3 |

| Sequence | gcPBM binding intensity (ln) |
| --- | --- |
| GAAAATACGTTTAATCGTACATATATATAATATATA [XGTACX_site4243] | 11.1 ± 0.88 |
| TAAAATATAAGACACACACACATATATTTATATATC [CACACA_site6248] | 9.96 ± 0.099 |
| ATATTTTTGTTCAGGAGTACAGTTCAAGATGAAAAT [XGTACX_site4178] | 11.6 ± 0.99 |
| GTATAAAAAAATAAAAGTACAAAAAAAAAAGACTGA [XGTACX_site186] | 11.4 ± 0.77 |
| ATGTATATATTTTTATGTACATATTTTTAATTTATA [XGTACX_site2982] | 11.4 ± 0.87 |
| GAAAGAATAAAATTTACACACATATATATATACATA [CACACA_site2250] | 9.745 ± 0.035 |
| AAAAAAAAAAAATGTGCACACGCGTACACCCAAAAA [CACACA_site8614] | 11.7 ± 0.77 |
| CATATTCCCCCCCACACACACACACCCATACATACC [CACACA_site2303] | 11.7 ± 0.71 |
| AAGTATAAATTAAAATGTACTTATAAAAAAAAAGAA [XGTACX_site7028] | 11.2 ± 0.72 |
| TTTATTTTTAAAGGCACACACATTTTTATTTTTAAA [CACACA_site2021] | 10.1 ± 0.19 |
| ATATATATATATATGTGTACACAACAAAATAAAAAA [XGTACX_site7378] | 11.7 ± 0.79 |
| AATAATTTTTAAATATAAACATTTTTTTTTTTTTTT [GTGCAC_negctrl_site532] | 9.72 ± 0.057 |
| TTTTCATTTGAAAGTCGTACAAGTTCGAAAAAAGGA [XGTACX_site6840] | 11.6 ± 1.2 |
| TTTTTAATTTTTTTTAAACACACACCGTACATTCAA [CACACA_site7925] | 10.8 ± 0.61 |
| TAAAAATTAAAGTGTACACATATATATATATATATA [CACACA_site4781] | 11.6 ± 0.97 |
| ATAAAAATAAACATACGTACTTACACGAATATACAT [XGTACX_site5989] | 11.1 ± 0.65 |
| AAATATATATTCATGTGTACACACAAAAAAAAATAA [XGTACX_site4552] | 11.6 ± 0.84 |
| GCTATTTATTTATATTGTACTTTTTTTTTTTTTTTT [XGTACX_site3624] | 11.7 ± 1.1 |
| AAAGTATAAATAAATACACACATATTTATTTATATA [CACACA_site7375] | 9.96 ± 0.2 |
| AAAAAAAAAGGTACTACACACTATTCTCAATAGAAA [CACACA_site6193] | 11.1 ± 0.86 |
| ATATAATAAACGTGTACACAATTAAATTATTATATA [CACACA_site5017] | 11.7 ± 1.1 |
| ATATATATATAATTTGTACACACAAATATGCATATA [CACACA_site9136] | 11.3 ± 0.88 |
| AATATATAAACACGTACACACACATATATGTATATA [CACACA_site9168] | 11.6 ± 1 |

| Sequence | gcPBM binding intensity (ln) |
| --- | --- |
| TATATATATATATGTACACACATATATACCTTTCAT [CACACA_site2679] | 11.4 ± 0.81 |
| TAAAAGTATATATATACACACATAAATATATATGTA [CACACA_site663] | 9.86 ± 0.14 |
| TATGTGTAATATTTTTGTACAGAAAAAAAAAAAAAA [XGTACX_site7075] | 10.8 ± 0.77 |
| TAGTAACTTGTATTCACACAAATTATATTATATTAC [CACACA_site5041] | 9.965 ± 0.021 |
| ATTTTTTTTTTTTTTTTTTATATGCTCTCCATGAGA [CACACA_negctrl_site1225] | 9.7 ± 0.2 |
| ATAACCACATAAAATATAATTATATATATATATATA [CACACA_negctrl_site603] | 9.87 ± 0.26 |
| GTAAAAAAAAAAAAAAGTACATTATACATATATTTA [XGTACX_site5447] | 11.3 ± 0.81 |
| AATACTAAAAAGTGTACACATACATAAAAAATTGCA [CACACA_site5620] | 11.6 ± 0.87 |
| AGTTTTATATTTCTGAGTACTTATGAATCTAGCTCG [XGTACX_site4330] | 11.2 ± 0.72 |
| TATTTTTATAAAAACTGTACATAATAAATAAAAATA [XGTACX_site4743] | 11.1 ± 0.62 |
| TCATAGTATAAACACACACACACACCCATATATATA [CACACA_site8512] | 10.2 ± 0.3 |
| CATATATAACATATAACACACATACTTAGTATTACA [CACACA_site5674] | 10.1 ± 0.24 |
| CGATACTTTAGGTGTACACAAATATACATGAATGAG [CACACA_site5189] | 11.6 ± 0.84 |
| AGGTGCAAAAATAAAACATGCAAAAATAAAAATGAA [TGCATGCA_site502] | 10.07 ± 0.028 |
| ACATATATATATATATATATATATATATTTATTTAT [CACACA_negctrl_site734] | 10.2 ± 0.39 |
| TAAAATTTTTGTTTTTGTACGAAACATCAATTTTAC [XGTACX_site4963] | 10.7 ± 0.34 |
| TATACTTTATATATTTTGTATATATATTTTTTTTAT [TGCATGCA_negctrl_site530] | 9.645 ± 0.035 |
| AAAGAATTTGCATATACACACAAAAAAATATATACA [CACACA_site386] | 10.03 ± 0.035 |
| AGTTTAAATTAAATTACACACTACGAATAATATATT [CACACA_site7811] | 9.895 ± 0.007 |
| TTTTTTATTTTTTGTTATATTTATAATAATTTATGA [XGTACX_negctrl_site260] | 9.58 ± 0.071 |
| GAAAACAAAATGGTAACACACAAATGTAAATAGTAT [CACACA_site2113] | 10.14 ± 0.064 |
| TATATAATATTACGTTGTACACTTTAATCTCCCTTC [XGTACX_site5577] | 11.1 ± 0.7 |
| AAAATTAAAATACGTACACACCTTATCTTTTTGGCT [CACACA_site4311] | 11.7 ± 1.1 |

| Sequence | gcPBM binding intensity (ln) |
| --- | --- |
| AATGAAATAAAATAAAGTACATATATGTAAAAGTAG [XGTACX_site5650] | 11.4 ± 0.79 |
| ATATATATTTATATATGTACATATTTTTGTGTATTT [XGTACX_site1183] | 11.3 ± 0.79 |
| GTATATATATATAAAAGTACATGTTATGAAAAAAAA [XGTACX_site5410] | 11.3 ± 0.81 |
| ATAAATAAGATACGTACACACATATACAAAATATAC [CACACA_site3661] | 11.5 ± 0.95 |
| AGAAATTAATCGAAGTGTACATATAAACATACATAT [XGTACX_site5518] | 11.3 ± 0.69 |
| AAAAAATATACATATTGTACATTTTTTATTAACACA [XGTACX_site6415] | 10.8 ± 0.49 |
| TAACACCAAACTAAATGTACACACATACATAAATAT [XGTACX_site2201] | 11.2 ± 0.79 |
| ATATATTATTATAACTGTACTTTTTTTGTGGTTAAT [XGTACX_site8266] | 11.5 ± 0.83 |
| AAATGTGTTAATGTGCGTACACATATATATAATATT [XGTACX_site2792] | 11.7 ± 1.1 |
| AAATATATATATATATATATATATATATATATATAT [CACACA_negctrl_site677] | 10 ± 1 |
| CCTAAAAAAAAGAAATGATATACATATGTATATATA [GTGCAC_negctrl_site100] | 9.685 ± 0.064 |
| TTTTTATTTTTGTAGTGTACTTTATTTTTTTTGTTT [XGTACX_site8887] | 11.6 ± 0.91 |
| ATATATATATCTAATTGTACATATTTTATAAATAAG [XGTACX_site4840] | 11 ± 0.52 |
| CACTTTATACGTAATTGTACTTTTTCTTTTTTTTAT [XGTACX_site3175] | 11.5 ± 0.86 |
| TTTATTTTTCCATATGCACACACACCGTATATATAA [CACACA_site8293] | 10.3 ± 0.16 |
| ATATTTATATTTTCATGTACGTATTTTTATATATAT [XGTACX_site8478] | 11.6 ± 0.96 |
| ATTTCTAGTTTAAGATGTACTTTAATAAAAATTATT [XGTACX_site4820] | 11 ± 0.77 |
| TAATTTACACCTACGTGTACACACAAAAATATGTTT [XGTACX_site1868] | 11.6 ± 0.95 |
| GAAAATTTTTGGTGTACACAAAAAAATCCAAAAAAA [CACACA_site5042] | 11.7 ± 0.87 |
| ATATATATATATATATGTACATATTTGATTTTTCTT [XGTACX_site8171] | 11.1 ± 0.79 |
